{"source": "the supplement of paper PMC7366291", "conditions_in_all_cases": "25 µM; exposure: 24-48 hpf", "key": {"[1]": {"test_system": "Danio rerio Tg(wt1b:EGFP) embryo, pronephros", "assay": "glomerular separation, fold change vs DMSO control; higher = glomeruli further apart (abnormal)", "in_short": "(§1)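 Dechorionated Tg(wt1b:EGFP) zebrafish embryos were incubated at 28.5°C from 24 to 48 hpf with 25 μM compound in HEPES-buffered E3 containing 0.5% DMSO and 0.003% PTU. Distances and angles between 16 manually set points on maximum projections of dorsal pronephros images were measured in Fiji, with values over 2 SD from the feature mean excluded. Each feature is a fold change relative to the mean of same-day DMSO-treated embryos.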"}, "[2]": {"test_system": "Danio rerio Tg(wt1b:EGFP) embryo, pronephros", "assay": "glomerular width (mean of left and right), fold change vs DMSO control; higher = wider glomerulus", "in_short": "as §1"}, "[3]": {"test_system": "Danio rerio Tg(wt1b:EGFP) embryo, pronephros", "assay": "fraction of imaged embryos annotated as normal kidney; higher = less nephrotoxic; extreme values may be limits of the assay", "in_short": "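From 24 to 48 hpf at 28.5°C, dechorionated Tg(wt1b:EGFP) zebrafish embryos in 12-well plates were kept in 5 mM HEPES-buffered E3 with 0.003% PTU, 0.5% DMSO and 25 μM compound. Pronephroi were imaged by widefield fluorescence at 470 nm and judged by eye from maximum projections. Reported is the proportion of embryos per treatment in the normal-kidney category.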"}, "[4]": {"test_system": "Danio rerio Tg(wt1b:EGFP) embryo, pronephros", "assay": "pronephric angle neck segment to proximal convoluted tubule (mean of left and right), fold change vs DMSO control; higher = larger pronephric angle", "in_short": "as §1"}}, "note": "± gives the standard deviation or the standard deviation of the averaged measurements.", "data": [{"smiles": "C[C@]12C=CC(=O)C=C1CC[C@@H]1[C@@H]2[C@@H](O)C[C@@]2(C)[C@H]1CC[C@]2(O)C(=O)CO", "note": "[Prednisolone]", "values": [{"measurement": "glomerular separation", "setting": "[1]", "result": "1.36 ± 0.94"}, {"measurement": "glomerular width", "setting": "[2]", "result": "1.22 ± 0.043"}, {"measurement": "fraction of imaged embryos annotated as normal kidney", "setting": "[3]", "result": 0.75}, {"measurement": "pronephric angle neck segment", "setting": "[4]", "result": "1.04 ± 0.02"}]}, {"smiles": "Cc1ccccc1N1C(=O)c2cc(S(N)(=O)=O)c(Cl)cc2NC1C", "note": "(configuration not stated) [Metolazone]", "values": [{"measurement": "glomerular separation", "setting": "[1]", "result": "0.86 ± 0.34"}, {"measurement": "glomerular width", "setting": "[2]", "result": "1 ± 0.062"}, {"measurement": "fraction of imaged embryos annotated as normal kidney", "setting": "[3]", "result": 0.917}, {"measurement": "pronephric angle neck segment", "setting": "[4]", "result": "1.03 ± 0.016"}]}, {"smiles": "CCCCOc1ccc(CC(=O)NO)cc1", "note": "[Bufexamac]", "values": [{"measurement": "glomerular separation", "setting": "[1]", "result": "1.11 ± 0.37"}, {"measurement": "glomerular width", "setting": "[2]", "result": "1.015 ± 0.0014"}, {"measurement": "fraction of imaged embryos annotated as normal kidney", "setting": "[3]", "result": 0.75}, {"measurement": "pronephric angle neck segment", "setting": "[4]", "result": "0.9927 ± 0.0019"}]}]}
